PostGolgi ctrl – yeast control strain growth, post-Golgi counter-screen; hit rate 5% among 98,000; inhibition, % at 10 µM; efflux-deficient yeast background strain, growth absorbance A615, 16 h
PostGolgi yeast – growth inhibition of a yeast mutant, post-Golgi transport screen. post-Golgi transport phenotypic cell assay. inhibition, % at 10 µM. hit rate 0.9% among 98,000. AID 739;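 also: yeast cells grown in 1536-well plates; yeast grown about 18 h at 30C before absorbance read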
Cav3 T inh – human Cav3.2 channel inhibition, primary screen; Cav3.2-expressing cells, Fluo-4 calcium fluorescence FDSS; hits give low values; B-score at 10 µM; hit rate 4% among 100,000; AID 449739;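 active = single-dose well whose peak fluorescence ratio is a statistical outlier from its plate by either plate-standardised score or position-corrected B-score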
sEH inhibitor – soluble epoxide hydrolase (human) inhibition; hit rate 0.34% among 91,000; inhibition, % at 2 µM; AID 707; recombinant human sEH enzymatic activity assay; P34913; in the data active = inhibition above about 80%
sEH act – increases human soluble epoxide hydrolase activity | AID 717 | purified human sEH enzymatic activity, activator screen | hit rate 0.04% among 91,000 | activation, % at 2 µM | P34913; in the data active = activation above about 37%
The depositor's hits bear a star; . = no result given. Rows were chosen to be rich in hits. Some 7.8% of all compounds tested hit in one or more screens of this group. Rule as the data show it, unless noted: active = inhibition above about 30%; inactive = the rest.

SMILES	PostGolgi ctrl	PostGolgi yeast	Cav3 T inh	sEH inhibitor	sEH act
COC(=O)c1ccccc1NC(=S)NC(=O)COc1ccccc1Cl	31.4*	-1.4	.	3.4	-3.3
COc1cccc(NC(=O)CN2CCN(S(=O)(=O)c3ccc(F)cc3)CC2)c1	0.1	-2.4	0.0261	-8.8	5.8
O=C(c1cc2sccc2n1Cc1ccccc1)N1CCN(c2nc3ccccc3s2)CC1	41.1*	9.3	-7.1*	5.7	-4.0
CCn1c(CNc2nc3ccccc3n2C(C)C)nc2ccccc21	0.6	-0.1	-3.92	2.1	1.4
Cc1ccc(CNC(=O)c2nnn(-c3cccc(C)c3)c2N)cc1	1.8	1.0	-5.44*	-13.2	14.0
CCN(CC)S(=O)(=O)c1cccc(S(=O)(=O)c2cccc(S(=O)(=O)N(CC)CC)c2)c1	.	.	-5.28*	-3.6	2.8
O=C1NC2(Nc3ccccc31)C(=O)Nc1ccccc12 (stereo not given)	13.6	43.9*	0.436	7.3	-6.0
OCC(CO)(CO)N=Cc1cc(Br)ccc1O	14.1	17.8	-7.11*	-2.2	1.7
COc1cc(-c2c(C#N)c(N)nc(SCc3ccncc3)c2C#N)cc(OC)c1OC	18.1	0.9	-0.00262	.	.
CCOC(=O)c1c(N)sc(C(O)(C(F)(F)F)C(F)(F)F)c1-c1ccc(F)cc1	16.0	1.9	-4.88*	-5.4	7.3
N/C(Cc1ccc(Cl)cc1)=N\OC(=O)c1ccc2ccccc2c1	81.0*	21.1	0.0165	-5.1	8.2
CC(C)(C)n1nnnc1C(c1cccs1)N1CCCc2ccccc21 (stereo not given)	20.6	18.4	-5.92*	10.8	-11.9
COc1cccc(OCCCCN2CC(C)OC(C)C2)c1 (stereo not given)	43.2*	85.8*	0.308	-7.7	5.7
COC(=O)/C(=C(/F)SCC(C)=O)C(F)(F)F	3.7	2.4	-0.286	-2.3	1.4
Cc1ccc(C)c(N2CCN(C(=O)CNS(=O)(=O)c3cccs3)CC2)c1	16.3	-7.3	0.217	-6.2	3.2
CCOC(=O)C1=C(c2ccccc2)N2CCN=C2S1	.	.	.	-20.1	15.1
C=C1CCN(C(C)C(=O)O)S(=O)(=O)c2ccccc21 (stereo not given)	.	.	1.01	.	.
O=C(Nc1ccccc1)Nc1cc(Cl)cc(Cl)c1	55.6*	9.0	0.246	72.1	-73.6
Cc1ccc(NC(=S)C2=C(O)c3ccccc3N(C)S2(=O)=O)cc1	2.2	10.6	-2.51	2.5	-0.2
Cc1cc(C)c(-n2c(C)cc(/C=C3/NC(=O)NC3=O)c2C)c(C)c1	64.3*	4.1	-6.08*	-2.8	2.7
CC(=O)c1c(C)[nH]c(C(=O)CSc2nc3ccc(C)cc3[nH]2)c1C	35.4*	7.6	-0.0352	6.0	-2.6
COc1ccc(Nc2nc3ccccc3nc2NS(=O)(=O)c2cccs2)cc1	35.5*	6.1	-2.58	1.7	1.9
CC(/C=N/NC(=O)c1ccncc1)=C\c1ccc(C(C)C)cc1	35.2*	30.4*	-1.21	30.0	-28.1
CC1=C(C(N)=O)C(c2ccccc2F)NC(=O)N1 (stereo not given)	-7.0	23.3	0.137	-5.7	3.6
N#Cc1c(NC(=O)Cn2cnc3ccccc3c2=O)oc(-c2ccccc2)c1-c1ccccc1	-1.1	14.5	-10.3*	2.0	0.2
SMILES	PostGolgi ctrl	PostGolgi yeast	Cav3 T inh	sEH inhibitor	sEH act
COc1cccc(Nc2nc(N)nc(-c3oc4ccccc4c3C)n2)c1	76.5*	26.2	-0.202	-0.7	3.5
Cc1cccc(C(=O)/C=C2/c3ccccc3CC(C)(C)N2C)c1	24.2	14.3	-4.25*	-12.2	8.9
CC1(OC(=O)C2CCCC2)C(=O)C=C2C=C(c3ccsc3)N(CCc3c[nH]c4ccccc34)C=C2C1=O (stereo not given)	.	.	0.56	.	.
COc1ccc2cc3cc(C(=O)NCCc4ccc(OC)c(OC)c4)oc3nc2c1	27.3	6.6	0.784	-2.7	2.3
N#CC(C(=O)OC1CCCCC1)c1nc2ccccc2nc1N1CCOCC1 (stereo not given)	40.4*	-0.3	-1.15	-19.0	17.6
O=C(CN1CCNCC1)Nc1ccc(Oc2ccccc2)cc1	39.2*	4.7	1.16	-0.8	0.2
O=C(Nc1nc2n(n1)C(c1ccc(Cl)cc1)CC(c1ccc(Cl)cc1)N2)c1ccco1 (stereo not given)	13.6	-1.6	-5.3*	-6.2	4.0
O=C(CCSc1ccccc1)Nc1ccc(OCc2ccccc2)cc1	11.7	-5.6	-0.293	34.4	-34.1
CO/N=C/c1ccc(Sc2ccccc2N)c([N+](=O)[O-])c1	31.6*	9.6	-1.44	7.0	-5.8
C=CCn1c(=O)c2c3c(sc2n2c(Nc4ccccc4)nnc12)CCCC3	21.3	8.5	0.551	4.8	-2.5
Cc1ccc(C)c(NC(=O)CSc2nnc(CCCCCNC(=O)OC(C)(C)C)o2)c1	0.3	8.4	-1.66	25.2	-24.0
CCSCc1nnc(SCC(=O)Nc2nc3ccccc3s2)n1C	36.0*	7.1	0.0399	4.0	-4.3
O=C(O)c1ccc(N2C(=O)C3ON(c4ccccc4)C(c4ccccc4F)C3C2=O)cc1 (stereo not given)	1.3	-2.1	.	-47.7	43.8*
CCOc1nc(NC2CCCCC2)nc(NC(C)(C)C)n1	.	.	-5.33*	-2.2	4.8
CC(C)CC(C(=O)NCC1CCCO1)N(C(=O)Cn1nnc(-c2ccc(F)cc2)n1)c1cccc(C(F)(F)F)c1 (stereo not given)	2.6	-4.9	-5.04	5.3	-3.4
Cc1cc(C(=O)CSc2nnc(N)s2)c(C)n1CCc1ccc(Cl)cc1	40.7*	3.0	-4.93*	6.3	-7.0
COC(=O)c1c(NC(=O)c2nc3nc(C)cc(C(F)F)n3n2)sc2c1CCC2	34.4*	10.3	-1.07	-8.0	9.8
N#CCC(CNc1ncc(C(F)(F)F)cc1Cl)OC(=O)c1ccc(Cl)cc1Cl (stereo not given)	24.7	9.7	-1.8	3.6	-1.9
CCC(=O)c1ccc(N2CCN(C(=O)c3ccc(Br)cc3)CC2)c(F)c1	24.8	61.5*	0.716	-1.6	2.9
CCCCN(CCCC)CCCNC(=O)C12CN(Cc3ccccc3)CC1C(c1cccc([N+](=O)[O-])c1)=NO2 (stereo not given)	-3.1	2.2	-3.24*	6.8	-8.7
CC(C)(C)C1CCc2nc(NC(=O)Cc3cn4ccsc4n3)sc2C1 (stereo not given)	46.2*	0.3	-2.27	.	.
COc1cc(C)ccc1OCCCOc1cc(C)ccc1Cl	.	.	-0.908	-4.7	7.6
CCc1c(C)nc2ncnn2c1N1CCC(C(=O)Nc2ccccc2)CC1	2.2	-3.1	0.115	51.2	-51.5
C=CCc1ccc(OCCCOc2ccc(C)cc2OC)c(OC)c1	1.2	-7.1	-0.473	5.6	-7.8
COc1ccc(-c2nc(C#N)c(N3CCCCCC3)o2)cc1OC	34.4*	13.4	-0.621	8.9	-7.7
CCC1=C[C@H]2CN(C1)Cc1c([nH]c3ccccc13)[C@@](C(=O)OC)(c1cc3c(cc1OC)N(C)[C@H]1[C@@](O)(C(=O)OC)[C@H](OC(C)=O)[C@]4(CC)C=CCN5CC[C@]31[C@@H]54)C2	.	.	-0.661	.	.
COCCNC(=O)c1onc(CSc2ccc(F)c(F)c2)c1C(=O)NCCOC	.	.	1.15	.	.
COC(=O)c1[nH]c2cc(OC)ccc2c1NC(=O)CCN1CCSCC1	5.9	-18.8	0.4	1.5	-1.0
COc1ccccc1Cn1c(-c2ccccc2OC)nc2ccccc21	48.5*	6.4	-6.42*	-10.2	8.2
C=CCSc1nc2sc(-c3ccccc3)cc2c(=O)n1N	3.1	3.0	-0.117	0.1	0.7
